Reference: PubChem BioAssay (NCI)
This is part of a sample that, as a whole, favours compounds with a hit. Of some 83,000 tested, about 20% had one in any assay.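 Growth was measured after 48 h exposure to one concentration of compound in 96-well plates. Values under 10 count as active.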 Activity calls are given as the source filed them.

Tests used:
Experiment in all cases: NCI-60 one-dose screen, 48 h (100 = growth as untreated, 0 = no growth, -100 = all killed)
Details in all cases: 10 µM unless noted
SK-MEL-2 melanoma = test system: SK-MEL-2 melanoma
EKVX NSCLC = test system: EKVX NSCLC
SN12C renal = test system: SN12C renal
UO-31 renal = test system: UO-31 renal
TK-10 renal = test system: TK-10 renal
A498 renal = test system: A498 renal
CCRF-CEM leukemia = test system: CCRF-CEM leukemia
MOLT-4 leukemia = test system: MOLT-4 leukemia
SR leukemia = test system: SR leukemia
RPMI-8226 leukemia = test system: RPMI-8226 leukemia
OVCAR-8 ovarian = test system: OVCAR-8 ovarian
OVCAR-5 ovarian = test system: OVCAR-5 ovarian
OVCAR-4 ovarian = test system: OVCAR-4 ovarian
SK-OV-3 ovarian = test system: SK-OV-3 ovarian
OVCAR-3 ovarian = test system: OVCAR-3 ovarian
HS 578T breast = test system: HS 578T breast
NCI/ADR-RES ovarian = test system: NCI/ADR-RES ovarian
IGROV1 ovarian = test system: IGROV1 ovarian

Measured: growth

CC(C)CNCC(=O)Nc1ccc(Cc2ccc(NC(=O)CNCC(C)C)cc2)cc1
inactive: SK-MEL-2 melanoma 87.6% | EKVX NSCLC 67.9% | SN12C renal 49.7% | UO-31 renal 38.4% | TK-10 renal 84.8% | A498 renal 47.2% | CCRF-CEM leukemia 26.4% | MOLT-4 leukemia 23.1% | RPMI-8226 leukemia 32.8% | OVCAR-8 ovarian 62.1% | OVCAR-5 ovarian 72.8% | OVCAR-4 ovarian 71.6% | SK-OV-3 ovarian 84.1% | OVCAR-3 ovarian 74.5% | HS 578T breast 65.1% | NCI/ADR-RES ovarian 78.2%
active: SR leukemia 6.24%

COc1ccc2c(c1)OC(N)=C(C#N)C2c1ccc(F)cc1 (configuration not stated)
inactive: SK-MEL-2 melanoma 18.5% | EKVX NSCLC 44.8% | SN12C renal 43.8% | UO-31 renal 41.8% | TK-10 renal 69.5% | CCRF-CEM leukemia 12.6% | MOLT-4 leukemia 28.3% | SR leukemia 18.1% | OVCAR-8 ovarian 34.4% | OVCAR-5 ovarian 56.4% | OVCAR-4 ovarian 69% | SK-OV-3 ovarian 16.6% | OVCAR-3 ovarian 16.9% | HS 578T breast 18.8% | NCI/ADR-RES ovarian 26%
active: A498 renal -3.77% | RPMI-8226 leukemia 6.87%

O=C(NNC(=O)c1ccc([N+](=O)[O-])cc1)c1ccc([N+](=O)[O-])cc1
inactive: SK-MEL-2 melanoma 107% | EKVX NSCLC 93.7% | SN12C renal 112% | UO-31 renal 95.4% | TK-10 renal 96.1% | A498 renal 90.5% | CCRF-CEM leukemia 91.6% | MOLT-4 leukemia 100% | SR leukemia 99.1% | RPMI-8226 leukemia 95.5% | OVCAR-8 ovarian 112% | OVCAR-5 ovarian 102% | OVCAR-4 ovarian 93.8% | SK-OV-3 ovarian 96.1% | IGROV1 ovarian 112% | OVCAR-3 ovarian 104% | HS 578T breast 104% | NCI/ADR-RES ovarian 104%

CCc1c(C)c2cc(-n3c(-c4ccc(OC)cc4)csc3=N)c(O)c(C)c2oc1=O
inactive: SK-MEL-2 melanoma 10.7% | EKVX NSCLC 19.4% | SN12C renal 10.2% | UO-31 renal 14.3% | TK-10 renal 64.7% | A498 renal 17.1% | OVCAR-8 ovarian 17.9% | OVCAR-5 ovarian 44% | OVCAR-4 ovarian 12.3% | SK-OV-3 ovarian 43.8% | HS 578T breast 24.5% | NCI/ADR-RES ovarian 11.4%
active: CCRF-CEM leukemia 7.21% | MOLT-4 leukemia 6.48% | SR leukemia 3.54% | RPMI-8226 leukemia -9.39% | OVCAR-3 ovarian 9%

Cc1cc(C)c(O)c(C(=O)CC(Br)C(=O)O)c1 (configuration not stated)
inactive: SK-MEL-2 melanoma 89.5% | EKVX NSCLC 99.4% | SN12C renal 110% | UO-31 renal 77.7% | TK-10 renal 107% | A498 renal 117% | CCRF-CEM leukemia 65.2% | MOLT-4 leukemia 88.5% | SR leukemia 78.3% | RPMI-8226 leukemia 35.8% | OVCAR-8 ovarian 105% | OVCAR-5 ovarian 106% | OVCAR-4 ovarian 106% | SK-OV-3 ovarian 103% | IGROV1 ovarian 106% | OVCAR-3 ovarian 108% | HS 578T breast 107% | NCI/ADR-RES ovarian 103%

C=C(C)[C@@H]1C/C=C(\COC(=O)[C@H](OC(C)=O)C(NC(=O)c2ccccc2)c2ccccc2)CC[C@H]2O[C@]2(C)CC/C=C(\C)CC1 (some centres not stated)
active: CCRF-CEM leukemia -89.5% [5 µM] | SR leukemia 3.12% [5 µM] | RPMI-8226 leukemia -6.61% [5 µM]
inactive: SK-MEL-2 melanoma 76.2% [5 µM] | EKVX NSCLC 64.5% [5 µM] | SN12C renal 82.1% [5 µM] | UO-31 renal 51.9% [5 µM] | TK-10 renal 85.8% [5 µM] | A498 renal 84.9% [5 µM] | MOLT-4 leukemia 17.6% [5 µM] | OVCAR-8 ovarian 86.7% [5 µM] | OVCAR-5 ovarian 88.7% [5 µM] | OVCAR-4 ovarian 62.3% [5 µM] | SK-OV-3 ovarian 87.7% [5 µM] | IGROV1 ovarian 45.9% [5 µM] | HS 578T breast 79.5% [5 µM] | NCI/ADR-RES ovarian 62.9% [5 µM]

Cc1cc(SCc2ccc(Cl)cc2Cl)nc(SCc2ccc(Cl)cc2Cl)n1
inactive: SK-MEL-2 melanoma 103% | EKVX NSCLC 88.5% | SN12C renal 112% | UO-31 renal 97.5% | TK-10 renal 94.9% | A498 renal 98.7% | CCRF-CEM leukemia 108% | MOLT-4 leukemia 104% | SR leukemia 105% | RPMI-8226 leukemia 103% | OVCAR-8 ovarian 104% | OVCAR-5 ovarian 97.8% | OVCAR-4 ovarian 88.2% | SK-OV-3 ovarian 116% | OVCAR-3 ovarian 102% | HS 578T breast 102% | NCI/ADR-RES ovarian 99.4%

CC(=O)n1cc(/C=C2\N=C(c3ccc(Cl)cc3)N(c3ccc(S(=O)(=O)Nc4nccs4)cc3)C2=O)c2ccccc21
inactive: SK-MEL-2 melanoma 89.2% | EKVX NSCLC 85.7% | SN12C renal 74.3% | UO-31 renal 70.4% | TK-10 renal 117% | A498 renal 74.9% | CCRF-CEM leukemia 47.8% | MOLT-4 leukemia 51.1% | SR leukemia 61.3% | RPMI-8226 leukemia 62% | OVCAR-8 ovarian 66.1% | OVCAR-5 ovarian 105% | OVCAR-4 ovarian 73.3% | SK-OV-3 ovarian 110% | IGROV1 ovarian 91.4% | OVCAR-3 ovarian 76.9% | HS 578T breast 72.4% | NCI/ADR-RES ovarian 106%

COC(=O)c1ccc(NC(N)=NCC(C)(C)COc2ccc(C(F)(F)F)cc2)nc1
inactive: SK-MEL-2 melanoma 79.9% | EKVX NSCLC 45.5% | SN12C renal 51.3% | UO-31 renal 41.1% | TK-10 renal 53.9% | A498 renal 74.2% | CCRF-CEM leukemia 15.7% | RPMI-8226 leukemia 10.9% | OVCAR-8 ovarian 52.2% | OVCAR-5 ovarian 72% | OVCAR-4 ovarian 40.6% | SK-OV-3 ovarian 106% | IGROV1 ovarian 21.3% | OVCAR-3 ovarian 50% | HS 578T breast 86.3% | NCI/ADR-RES ovarian 44.6%
active: MOLT-4 leukemia 9.32% | SR leukemia -32.3%

Cc1ccc(/C=C2/C(=O)Nc3cc(Cl)c(-c4csc(N)n4)cc32)cc1
inactive: SK-MEL-2 melanoma 49.3% | EKVX NSCLC 62.1% | SN12C renal 81% | UO-31 renal 67.4% | TK-10 renal 115% | A498 renal 79.3% | CCRF-CEM leukemia 43.5% | MOLT-4 leukemia 51.3% | SR leukemia 23.9% | RPMI-8226 leukemia 50% | OVCAR-8 ovarian 82.6% | OVCAR-5 ovarian 102% | OVCAR-4 ovarian 68.7% | SK-OV-3 ovarian 77.7% | OVCAR-3 ovarian 59.8% | HS 578T breast 63.7% | NCI/ADR-RES ovarian 82.9%

CCOC(=O)c1noc2c1CCc1cn(Cc3cc(OC)cc(OC)c3)cc1-2
inactive: SK-MEL-2 melanoma 92.1% | EKVX NSCLC 98.1% | SN12C renal 107% | UO-31 renal 84% | TK-10 renal 81.7% | A498 renal 107% | CCRF-CEM leukemia 102% | MOLT-4 leukemia 79.5% | SR leukemia 91.1% | RPMI-8226 leukemia 99.9% | OVCAR-8 ovarian 107% | OVCAR-5 ovarian 108% | OVCAR-4 ovarian 113% | SK-OV-3 ovarian 101% | OVCAR-3 ovarian 103% | HS 578T breast 99.7% | NCI/ADR-RES ovarian 97.9%

CC(Cl)(CCl)CS(=O)(=O)c1ccc(Cl)cc1 (configuration not stated)
inactive: SK-MEL-2 melanoma 99.1% | EKVX NSCLC 103% | SN12C renal 105% | UO-31 renal 92.8% | TK-10 renal 93.2% | A498 renal 77.2% | CCRF-CEM leukemia 109% | MOLT-4 leukemia 101% | SR leukemia 96.2% | RPMI-8226 leukemia 99.8% | OVCAR-8 ovarian 97.4% | OVCAR-5 ovarian 113% | OVCAR-4 ovarian 111% | SK-OV-3 ovarian 102% | OVCAR-3 ovarian 110% | HS 578T breast 97.3% | NCI/ADR-RES ovarian 110%

CC(=O)CC/C=C(\C)[C@H](O)[C@H](C)C(=O)O[C@H]1C[C@H](C)C=C2C=C[C@@]3(C)O[C@@H](O)CC(=O)[C@]3(C)[C@H]21
active: SK-MEL-2 melanoma -59.7% | EKVX NSCLC -28.8% | SN12C renal -11.5% | UO-31 renal -28.6% | TK-10 renal -27.4% | A498 renal -66.2% | CCRF-CEM leukemia 4.28% | MOLT-4 leukemia -7.91% | SR leukemia 0.335% | RPMI-8226 leukemia -18.5% | OVCAR-8 ovarian -14.7% | OVCAR-5 ovarian -10% | OVCAR-4 ovarian -21.9% | SK-OV-3 ovarian -25.5% | IGROV1 ovarian -17.7% | OVCAR-3 ovarian -46.4% | HS 578T breast -10.1% | NCI/ADR-RES ovarian 0.0427%

C#C[C@@]1(O)[C@@H](CO)O[C@@H](n2cc(Br)c3c(Cl)ccnc32)[C@@H]1O
inactive: SK-MEL-2 melanoma 68.7% | EKVX NSCLC 58.7% | SN12C renal 23.7% | UO-31 renal 45.2% | TK-10 renal 63.3% | CCRF-CEM leukemia 12.8% | SR leukemia 22.4% | OVCAR-5 ovarian 40.8% | OVCAR-4 ovarian 26.9% | SK-OV-3 ovarian 42.1% | IGROV1 ovarian 61% | HS 578T breast 40.9%
active: A498 renal -20% | MOLT-4 leukemia 1.9% | RPMI-8226 leukemia 0.227% | OVCAR-8 ovarian -42.5% | OVCAR-3 ovarian -9.54% | NCI/ADR-RES ovarian 0.838%

Nc1nc(-c2cc3c(cc2Cl)NC(=O)/C3=C/c2ccccc2)cs1
inactive: SK-MEL-2 melanoma 71.3% | EKVX NSCLC 34.7% | SN12C renal 51.9% | UO-31 renal 45.6% | TK-10 renal 100% | A498 renal 60% | CCRF-CEM leukemia 16.1% | MOLT-4 leukemia 21.8% | SR leukemia 14.2% | RPMI-8226 leukemia 37.6% | OVCAR-8 ovarian 46.6% | OVCAR-5 ovarian 108% | OVCAR-4 ovarian 69.6% | SK-OV-3 ovarian 81.1% | IGROV1 ovarian 35.4% | OVCAR-3 ovarian 29.8% | HS 578T breast 58.7% | NCI/ADR-RES ovarian 74.6%

CCc1cccc(C)c1NC(=O)c1sc2nc3c(cc2c1N)CCCCC3
active: A498 renal 8.2% | OVCAR-3 ovarian 3.96%
inactive: SK-MEL-2 melanoma 38.9% | EKVX NSCLC 45.7% | SN12C renal 41.1% | UO-31 renal 51% | TK-10 renal 66.7% | CCRF-CEM leukemia 16.6% | MOLT-4 leukemia 26.7% | SR leukemia 14.4% | RPMI-8226 leukemia 12.2% | OVCAR-8 ovarian 28.9% | OVCAR-5 ovarian 45% | OVCAR-4 ovarian 63.9% | SK-OV-3 ovarian 36.9% | HS 578T breast 36% | NCI/ADR-RES ovarian 14.2%

CCCCOc1c(N)cc(Cl)cc1C(=O)OCCN(CC)CC
inactive: SK-MEL-2 melanoma 90.9% | EKVX NSCLC 104% | SN12C renal 97% | UO-31 renal 82.3% | TK-10 renal 94.3% | A498 renal 80.1% | CCRF-CEM leukemia 72.6% | MOLT-4 leukemia 58.4% | SR leukemia 79.5% | RPMI-8226 leukemia 100% | OVCAR-8 ovarian 90.8% | OVCAR-5 ovarian 113% | OVCAR-4 ovarian 118% | SK-OV-3 ovarian 94.5% | IGROV1 ovarian 107% | OVCAR-3 ovarian 108% | HS 578T breast 99.7% | NCI/ADR-RES ovarian 107%
